MARV entry inh – qHTS for inhibitors of binding or entry into cells for Marburg Virus; hit rate 1.8% among 300,000; Marburg virus pseudotyped entry inhibition, cell reporter; Potency, µM (highest dose often 37.8 µM), actives largely listed as inhibitors; calls by dose curve; tested in HEK293 cells
VACV Venus inh – qHTS for Stage-Specific Inhibitors of Vaccinia Orthopoxvirus: Venus Reporter Primary qHTS | AID 720580, 2013 | Potency, µM (doses to about 36.5 µM), usual class: inhibitors | Vaccinia virus Venus reporter expression, fluorescence | hit rate 0.46% among 330,000; calls by dose curve; tested in A549 cells; also: nearly all actives have a fitted effect of over 30% in size
Vaccinia mCherry – qHTS for Stage-Specific Inhibitors of Vaccinia Orthopoxvirus: mCherry Reporter Primary qHTS | Potency, µM (highest dose often 36.5 µM), usual class: inhibitors | AID 720579, 2013 | Vaccinia virus mCherry reporter infection, fluorescence | hit rate 0.63% among 310,000; calls by dose curve; tested in A549 cells; also: nearly all actives have a fitted effect of over 35% in size
Lassa entry inh – qHTS for Inhibitors of binding or entry into cells for Lassa Virus. hit rate 1.2% among 300,000. Potency, µM (titrated, usually from 37.9 µM), usual class: inhibitors. Lassa virus pseudotype entry inhibition, cell reporter; calls by dose curve; tested in HEK293 cells; also: nearly all actives have a fitted effect of over 50% in size
HCV inhibitor – qHTS Assay for Inhibitors of Hepatitis C Virus (HCV); Huh7.5.1 HCVcc-Cre infection, luciferase reporter, 44 h; hit rate 3.4% among 340,000; AID 651820, 2012; Potency, µM (series often up to 41.8 µM), most hits filed as inhibitors; active = well fitted inhibition curve with a large enough effect; inconclusive = small, poorly fitted or top-dose-only effect, or another doubt; inactive = no such curve, though single readings can be large or run the other way
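1,000 cells/well; 4 h culture; + compound; + HCVcc-Cre (~0.5 moi); 44 h; luciferase substrate, RT 15 min; read 15 sec.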
FMDV antiviral – High Throughput Screening for Foot and Mouth Disease Virus Antivirals | FMDV antiviral cell-based qHTS | Potency, µM (series often up to 57.9 µM), hits mostly inhibitors | hit rate 1.2% among 410,000 | AID 1159524, 2015; calls by dose curve; tested in HEK293T cells; also: read-out not given here; nearly all actives have a fitted effect of over 45% in size
Numbers stand for hits; . = inactive; ? = inconclusive; / = not tested or not shown; ! = repeats disagree; [ ] = dose if it differs, or a comment. This is a sample that favours compounds with a hit; in the whole collection about 5.3% have one here.

SMILES	MARV entry inh	VACV Venus inh	Vaccinia mCherry	Lassa entry inh	HCV inhibitor	FMDV antiviral
CN(C)S(=O)(=O)N(CC(=O)Nc1ccccc1F)c1ccccc1	.	/	/	.	.	.
CCOc1nc(Nc2ccc(F)cc2)nc(N2CCN(c3ccc(OC)cc3)CC2)n1	.	.	/	.	.	?
COc1ccc(CCN2C(=O)CS/C2=N\NC(=O)c2ccc(C(C)(C)C)cc2)cc1OC	.	.	.	.	?	32µM
CC1CCN(CC(=O)Nc2ccccc2-c2ccccc2)CC1	.	.	.	.	35µM	.
CCOc1cc(-c2nc3c(c(CC)nn3-c3ccccc3)c3cc(OC)c(OC)cc23)ccc1O	/	.	.	.	/	.
CC(=O)c1ccc(NC(=O)C(C)OC(=O)/C=C/c2ccco2)cc1 (centres undefined)	11.2µM	.	.	?	?	.
COc1ccc2nc(NC(=O)c3nc(S(=O)(=O)Cc4ccccc4)ncc3Cl)sc2c1	?	.	.	?	/	25.1µM
CC1=CC[C@@H](COc2ccccc2)O[C@@]2(C1)C(=O)N(Cc1ccccc1C(F)(F)F)c1ccccc12	.	/	/	/	/	/
COc1cc(/C=N/NC(=O)CCn2c3ccccc3c3ccccc32)ccc1O	.	.	.	?	7.9µM	/
CCc1ccc(/C=C2\SC(=S)N(CCC(=O)N3CCN(C)CC3)C2=O)cc1	/	10µM	?	/	.	.
COc1cc(OC)cc(C(=O)Nc2ccc(C(=O)Nc3ccccc3OC)cc2)c1	?	?	.	.	11µM	.
COc1ccc(NC(=O)c2ccccc2)cc1NS(=O)(=O)c1ccc(F)cc1	.	.	.	.	.	.
CCOC(=O)c1ccc(NC(=O)c2ccc3c(c2)C(=O)N(Cc2cccnc2)C3=O)cc1	/	/	/	/	.	17.8µM
CN(C(=O)c1ccccc1Cl)c1ccccc1C(=O)NCc1ccccc1	.	.	.	.	.	.
Cn1nc(C(=O)NC2CCCN(Cc3ccccc3F)C2)c2ccccc2c1=O (centres undefined)	?	.	.	?	?	.
Cc1ccc(N2C(=O)CSC23C(=O)N(CC(=O)NCc2ccccc2)c2ccccc23)cc1C (centres undefined)	/	.	.	.	/	.
CC(=O)c1ccccc1NC(=O)COC(=O)c1c(C)nn(-c2ccccc2)c1C	/	/	/	/	?	.
CCCN1C(=O)c2ccccc2NC1c1ccc(OC)c(COc2cccc(OC)c2)c1 (centres undefined)	/	.	.	/	/	/
COc1cccc(C(=O)NCC(=O)N2CCN(c3ccc(C(F)(F)F)cn3)CC2)c1	?	.	.	.	?	?
CCCOc1ccc(CNC(=S)Nc2ccccc2)cc1Cl	?	.	.	.	16µM	.
O[C@@H]1CN(Cc2ccc(-n3cccn3)cc2)CC[C@H]1N1CCN(c2ccccc2F)CC1	/	/	/	/	8.9µM	?
COc1ccc(N/C(C)=C/C(=O)c2ccccc2)cc1	.	.	.	.	10µM	.
Cc1ccc(COc2ccsc2C(=O)O)cc1	.	.	.	.	.	.
C/C(=N\NC(=O)CSc1nc(C)cc(C)n1)c1ccc2c(c1)OCCO2	.	.	.	.	.	.
COc1cc(C=C(c2nc3ccccc3s2)c2nc3ccccc3s2)cc(OC)c1O	.	.	.	.	10µM	.
SMILES	MARV entry inh	VACV Venus inh	Vaccinia mCherry	Lassa entry inh	HCV inhibitor	FMDV antiviral
COC(=O)[C@]1(C)CC[C@@]2(C)CC[C@@]3(C)C4=CC=C5C(=CC(=O)C(O)=C5C)[C@@]4(C)CC[C@@]3(C)C2C1 (some centres undefined)	/	.	.	/	/	10µM
CC(=O)[C@]12C[C@@H]3CCCN(C(=O)N[C@@H]1c1ccccc1)[C@@H]32	.	/	/	/	/	/
CC(OC(=O)c1ccccc1OCC(=O)Nc1ccc(Br)cc1)C(=O)NC1CCCC1 (centres undefined)	/	.	.	/	/	/
COc1ccccc1NC(=S)N(Cc1ccco1)Cc1cc2cc(C)ccc2[nH]c1=O	4µM	?	?	.	?	.
CCC1CN(CCC(=O)N2CCCN(C(=O)c3ccco3)CC2)Cc2cc(OC)ccc2O1 (centres undefined)	/	.	.	/	/	.
COc1cccc(CN(C(=O)c2oc3cc(C)ccc3c2C)C2CCS(=O)(=O)C2)c1 (centres undefined)	?	.[7.34 µM]	.[7.34 µM]	.	/	.
COc1cc(-c2nnc(SCc3c(F)cccc3Cl)o2)cc(OC)c1OC	.	.	/	?	35.5µM	.
Cc1cc(N/N=C/c2ccccc2O)c2ccccc2n1	/	/	/	/	?	.
Cc1cc(NC(=O)c2sccc2C)n(-c2nc3ccccc3[nH]2)n1	?	?	?	.	11µM	?
CCC(=O)N1CCN(c2ccc(NC(=O)COc3ccccc3Cl)cc2)CC1	?	/	/	?	11µM	32µM
O=C(COC(=O)Cc1ccccc1)Nc1ccc(SC(F)F)cc1	/	/	/	/	.	.
C#CCCCON=C1C[C@@H](O)[C@H](O)[C@H]2[C@@H]3C(=O)N(C[C@@H]4CCCO4)C(=O)[C@@H]3CC[C@H]12	.	/	/	.	/	/
CCOC(=O)C1(Cc2cccc(OC)c2)CCN(C/C=C/c2ccc(OC)cc2)CC1	?	.	.	?	8.9µM	14µM
COc1ccc(-c2cc(C(=O)N3CCCCCC3)c3ccccc3n2)cc1OC	/	.	.	/	/	.
Cc1cnc(-n2ncc(C(=O)N(C)CC3CCCN(C)C3)c2C2CC2)nc1-c1cccs1 (centres undefined)	/	.	.	/	/	.
COc1ccc(OC)c(-c2ccnc(-n3ncc(C(=O)NC(C)(C)CO)c3C3CC3)n2)c1	/	.	.	/	/	.
CCOC(=O)c1nn(-c2ccc(Br)cc2)cc1C(=O)c1cccc2ccccc12	5.8µM	/	/	?	.	.
Cc1ccc(NC(=S)NC(=O)c2ccc(F)cc2)cc1S(=O)(=O)Nc1ccccc1Cl	1.1µM	?	?	?	?	.
Cc1nn(-c2ccccc2)c(C)c1C(=O)OC(C)C(=O)NC1CCCCC1 (centres undefined)	?	.	.	5.01µM	12.6µM	?
CN(c1ccccc1)S(=O)(=O)c1ccc(Cl)c(C(=O)Nc2ccc(N3CCOCC3)cc2)c1	.	.	.	?	16µM	.
Cc1ccc(S(=O)(=O)/C(=C/Cl)NC(=O)c2ccccc2)cc1	7.1µM	?	?	7.3µM	?	14µM
COc1cccc(C(=O)Nc2ccc(C(=O)c3ccccc3)cc2)c1	/	/	/	/	10µM	.
Cc1cccc(COC[C@H](Cc2ccccc2)N2CCN(C(=O)c3ccc(Cl)c(Cl)c3)CCC2=O)c1	/	.	.	/	/	.
Cc1ccc2nc(NC(=O)C3CCN(S(=O)(=O)c4cnc[nH]4)CC3)sc2c1	?	.	.	?	.	?
Cc1ccc(N(C)S(=O)(=O)c2ccc(-c3cc(C)no3)s2)cc1	/	/	/	/	?	.
Cc1cc(C2=NNC(=NCCc3ccccc3)SC2)c(C)n1CC1CCCO1 (centres undefined)	?	.	.	.	11.2µM	.
Cc1ccc(S(=O)(=O)c2nnn3c2nc(N2CCN(c4cccc(C)c4C)CC2)c2ccccc23)cc1C	/	.	.	.	/	.
CCC(C)NCCCOc1cc(Cl)ccc1Cl (centres undefined)	?	.	.	?	.	.
